Here are results for one compound from PubChem BioAssay (EPA / NIEHS).

Values joined by “and” are separate entries in the source; they are usually repeats but may differ in a detail not shown here. Equal values may be shown once. The source holds several records for some structures; these can differ, active in one and inactive in another. Active and inactive are the calls of the source. Rule for the calls: active = hit-call score of the fitted dose curve at least 0.9, where 1 is the maximum; inactive = score below 0.9.

Read-out in experiment [1]: Interferon-inducible T-cell alpha chemoattractant (ITAC), CXCL11 (gene 6373)
Put plainly: BSK_hDFCGF_ITAC: BioMAP Diversity Plus: hDFCGF Assay for Interferon-inducible T-cell alpha chemoattractant (ITAC) Biomarker Activity (AID 2284251). Conditions: primary human foreskin fibroblasts. An outline of the steps: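 I-TAC levels were read by ELISA on human dermal foreskin fibroblast primary cultures 24 h after dosing, analysed against DMSO in the positive direction. Cytotoxicity was assessed alongside by sulforhodamine B total-protein staining.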

Read-out in experiment [2]: Plasminogen activator inhibitor-1 (PAI1), SERPINE1 (gene 5054)
Put plainly: BSK_KF3CT_PAI1: BioMAP Diversity Plus: KF3CT Assay for Plasminogen activator inhibitor-1 (PAI1) Biomarker Activity (AID 2284252). Conditions: primary human keratinocytes with fibroblasts. The method in brief: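 Keratinocyte + dermal fibroblast co-culture (human primary); 24 h post-dose; PAI-1 by ELISA; gain-of-signal fit vs DMSO control.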

Read-out in experiment [3]: Monocyte Chemoattractant Protein-1 (MCP1), CCL2 (gene 6347)
Nature of the experiment: BSK_IMphg_MCP1: BioMAP Diversity Plus: IMphg Assay for Monocyte Chemoattractant Protein-1 (MCP1) Biomarker Activity (AID 2284253). Conditions: primary human endothelial cells with macrophages. An outline of the steps: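 ELISA readout of MCP-1 at 24 hours in IMphg co-cultures of venular endothelial cells and macrophages, normalised to DMSO; parallel cultures stained with sulforhodamine B for overt cytotoxicity.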

Read-out in experiment [4]: Interleukin-8 (IL8), CXCL8 (gene 3576)
Put plainly: BSK_KF3CT_IL8: BioMAP Diversity Plus: KF3CT Assay for Interleukin-8 (IL8) Biomarker Activity (AID 2284254). Conditions: primary human keratinocytes with fibroblasts. An outline of the steps: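 Chemicals were added to co-cultured human keratinocytes and foreskin fibroblasts, incubated 24 h, then IL-8 was quantified by ELISA. Cytotoxicity was tracked by sulforhodamine B total-protein staining in parallel cultures.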

Read-out in experiment [5]: Macrophage Inflammatory Protein-1 Alpha (MIP1a), CCL3 (gene 6348)
Nature of the experiment: BSK_IMphg_MIP1a: BioMAP Diversity Plus: IMphg Assay for Macrophage Inflammatory Protein-1 Alpha (MIP1a) Biomarker Activity (AID 2284255). Conditions: primary human endothelial cells with macrophages. An outline of the steps:
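MIP-1a protein levels were quantified by ELISA after 24 h treatment of human endothelial cell–macrophage co-cultures, compared with DMSO. Parallel cultures were fixed with TCA and stained with 0.1% SRB to gauge overt cytotoxicity.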

Read-out in experiment [6]: Plasminogen activator inhibitor-1 (PAI1), SERPINE1 (gene 5054)
Nature of the experiment: BSK_MyoF_PAI1: BioMAP Diversity Plus: MyoF Assay for Plasminogen activator inhibitor-1 (PAI1) Biomarker Activity (AID 2284256).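 Note: PAI-1 protein level measured by ELISA in fibroblast cultures.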 Conditions: primary human lung fibroblasts. An outline of the steps: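 Primary human lung fibroblasts are dosed and incubated 24 h. PAI-1 is then measured by ELISA, while parallel cultures undergo SRB staining for overt cytotoxicity. Increases over DMSO define activity.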

Read-out in the next experiment: CD69, CD69 (gene 969)
Put plainly: BSK_IMphg_CD69: BioMAP Diversity Plus: IMphg Assay for CD69 Biomarker Activity (AID 2284257). Conditions: primary human endothelial cells with macrophages. The method in brief:
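Readout is ELISA for CD69 in primary human venular endothelial cell/macrophage co-culture, taken at 24 h post-dosing. SRB staining of parallel cultures gauged overt cytotoxicity; signal increase versus DMSO defined activity.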

Read-out in experiment [7]: Eotaxin 3, CCL26 (gene 10344)
Nature of the experiment: BSK_BF4T_Eotaxin3: BioMAP Diversity Plus: BF4T Assay for Eotaxin 3 Biomarker Activity (AID 2284258). Conditions: primary human bronchial epithelial cells with fibroblasts. An outline of the steps: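 ELISA measurement of Eotaxin-3 after 24 h chemical exposure in a bronchial epithelial/dermal fibroblast co-culture, with DMSO as baseline. Parallel SRB staining (0.1% SRB after 10% TCA fixation, 560 nm) flagged overt cytotoxicity.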

Read-out in experiment [8]: Monocyte Chemoattractant Protein-1 (MCP1), CCL2 (gene 6347)
Nature of the experiment: BSK_BF4T_MCP1: BioMAP Diversity Plus: BF4T Assay for Monocyte Chemoattractant Protein-1 (MCP1) Biomarker Activity (AID 2284259). Conditions: primary human bronchial epithelial cells with fibroblasts. The method in brief: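 MCP-1 ELISA readout taken 24 h after dosing in the BF4T system (bronchial epithelial cells plus dermal fibroblasts). Parallel SRB total-protein staining flagged cytotoxicity; DMSO served as baseline, positive fitting direction.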

Read-out in experiment [9]: Intercellular Adhesion Molecule 1 (ICAM1), ICAM1 (gene 3383)
Put plainly: BSK_BF4T_ICAM1: BioMAP Diversity Plus: BF4T Assay for Intercellular Adhesion Molecule 1 (ICAM1) Biomarker Activity (AID 2284260). Conditions: primary human bronchial epithelial cells with fibroblasts. An outline of the steps: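 ICAM-1 levels measured by ELISA after 24 h chemical treatment of bronchial epithelial cell/dermal fibroblast co-cultures, read against DMSO baseline. Overt cytotoxicity checked in parallel cultures by sulforhodamine B staining.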

Read-out in experiment [10]: Interleukin-8 (IL8), CXCL8 (gene 3576)
Put plainly: BSK_MyoF_IL8: BioMAP Diversity Plus: MyoF Assay for Interleukin-8 (IL8) Biomarker Activity (AID 2284261). Conditions: primary human lung fibroblasts. The method in brief:
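IL-8 levels were measured by ELISA in human lung fibroblasts harvested 24 h after compound addition. Responses were analysed as gain of signal over the DMSO baseline.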

Read-out in another experiment: CD90, THY1 (gene 7070)
Put plainly: BSK_BF4T_CD90: BioMAP Diversity Plus: BF4T Assay for CD90 Biomarker Activity (AID 2284262). Conditions: primary human bronchial epithelial cells with fibroblasts. An outline of the steps:
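CD90 levels by ELISA after 24 h treatment of human bronchial epithelial cell/dermal fibroblast cultures, analysed versus DMSO. Overt cytotoxicity checked in parallel cultures by sulforhodamine B staining.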

Read-out in experiment [11]: Interleukin-8 (IL8), CXCL8 (gene 3576)
Put plainly: BSK_BF4T_IL8: BioMAP Diversity Plus: BF4T Assay for Interleukin-8 (IL8) Biomarker Activity (AID 2284263). Conditions: primary human bronchial epithelial cells with fibroblasts. The method in brief: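 Human bronchial epithelial cells with dermal fibroblasts co-culture; IL-8 measured by ELISA 24 hours after dosing, fitted vs DMSO. Cytotoxicity tracked in parallel cultures by SRB total-protein staining.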

Read-out in experiment [12]: Interleukin-1 alpha (IL1a), IL1A (gene 3552)
Nature of the experiment: BSK_BF4T_IL1a: BioMAP Diversity Plus: BF4T Assay for Interleukin-1 alpha (IL1a) Biomarker Activity (AID 2284264). Conditions: primary human bronchial epithelial cells with fibroblasts. An outline of the steps: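 ELISA read-out of IL-1α from bronchial epithelial cell/dermal fibroblast co-cultures 24 h after compound addition. Increases scored against DMSO negative control. Cytotoxicity monitored by sulforhodamine B staining of parallel cultures.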

Read-out in the next experiment: Decorin, DCN (gene 1634)
Nature of the experiment: BSK_MyoF_Decorin: BioMAP Diversity Plus: MyoF Assay for Decorin Biomarker Activity (AID 2284265). Conditions: primary human lung fibroblasts. The method in brief: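 Compound is added to lung fibroblast cultures; cells incubate 24 h; decorin is then measured by ELISA; the response is analysed upward against DMSO controls.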

Read-out in another experiment: KRT18 (gene 3875)
Put plainly: BSK_BF4T_Keratin818: BioMAP Diversity Plus: BF4T Assay for Keratin 818 Biomarker Activity (AID 2284266). Conditions: primary human bronchial epithelial cells with fibroblasts. The method in brief: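 Keratin 8/18 levels quantified by ELISA after 24 h chemical treatment of bronchial epithelial cell/dermal fibroblast co-cultures, fitted in positive direction relative to DMSO. Parallel SRB staining tracks overt cytotoxicity.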

Experiment [13] in a line: BSK_MyoF_SRB: Viability Assessment in the BioMAP Diversity Plus: MyoF Assay (AID 2284267).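 Note: total protein by SRB absorbance in parallel cultures as cytotoxicity measure.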 Conditions: primary human lung fibroblasts. An outline of the steps:
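Lung fibroblast cultures, 24 h post-dose; fix 10% TCA, stain 0.1% SRB, read 560 nm. Signal = total protein as cytotoxicity measure; fitted relative to DMSO negative control.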

Read-out in experiment [14]: Matrix Metallopeptidase 1 (MMP1), MMP1 (gene 4312)
Put plainly: BSK_MyoF_MMP1: BioMAP Diversity Plus: MyoF Assay for Matrix Metallopeptidase 1 (MMP1) Biomarker Activity (AID 2284268). Conditions: primary human lung fibroblasts. An outline of the steps:
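Lung fibroblast cultures were dosed with test chemicals and, after 24 h, MMP1 levels were measured by ELISA; responses were referenced to DMSO and analysed for increases.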

Read-out in experiment [15]: TIMP metallopeptidase inhibitor 1 (TIMP1), TIMP1 (gene 7076)
Put plainly: BSK_MyoF_TIMP1: BioMAP Diversity Plus: MyoF Assay for TIMP metallopeptidase inhibitor 1 (TIMP1) Biomarker Activity (AID 2284269). Conditions: primary human lung fibroblasts. The method in brief: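 TIMP-1 levels were determined by ELISA in human lung fibroblasts treated for 24 h. DMSO served as negative control and baseline for upward curve fitting.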

Read-out in experiment [16]: Matrix Metallopeptidase 1 (MMP1), MMP1 (gene 4312)
Nature of the experiment: BSK_BF4T_MMP1: BioMAP Diversity Plus: BF4T Assay for Matrix Metallopeptidase 1 (MMP1) Biomarker Activity (AID 2284270). Conditions: primary human bronchial epithelial cells with fibroblasts. The method in brief:
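MMP-1 quantified by ELISA in primary human bronchial epithelial/dermal fibroblast co-cultures, 24 hours post-dosing, with DMSO as baseline; parallel sulforhodamine B staining (560 nm) tracks overt cytotoxicity.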

`Cn1cnc([N+](=O)[O-])c1Sc1ncnc2nc[nH]c12`: the AC50 in [1] was 3.66 µM (active) and 12.6 µM (active); in [5] it was 12.2 µM (active). In addition, the outcome in experiment [2] was “inactive”; in [3], “inactive”; in [4], “inactive”; in experiment [5], “inactive”; in [6], “inactive”; with CD69, CD69 (gene 969), “inactive”. The outcome in experiment [7] was “inactive”; in [8], “inactive”; in [9] it was “inactive”; in experiment [10], “inactive”; in the experiment with CD90, THY1 (gene 7070), “inactive”; in [11], “inactive”. The outcome in experiment [12] is “inactive”; with Decorin, DCN (gene 1634), “inactive”; with KRT18 (gene 3875) it was “inactive”; in [13] it was “inactive”; in experiment [14], “inactive”; in experiment [15], “inactive”. Besides, in [16], the result was inactive.
